Measured values: PubChem BioAssay AID504321 (NMMLSC, 2011)
Values joined by “and” are separate entries in the source; they are usually repeats but may differ in a detail not shown here. Equal values may be shown once.

Experiment: yeast MEP2-GFP fusion level changes, TOR pathway – flow cytometry, third cherry pick, S. cerevisiae, confirmation (AID 504321);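 also: median per-cell GFP fluorescence by flow cytometry across all yeast cells; ratio of sample to DMSO median GFP so 100% equals the DMSO level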
Conditions: S. cerevisiae MEP2-GFP strain, 3 h, at 10 µM, stronger effect = higher value;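 active = GFP response vs DMSO above 150% with enough events counted; inconclusive = fewer than 70 events counted for a yeast strain; inactive = the rest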

GFP response vs DMSO, inactive:
COc1ccc(-c2cc(C(F)(F)F)nc(S(C)(=O)=O)n2)cc1OC 114% and 121%, COc1ccccc1Nc1nc(NCC(C)C)nc(N)c1[N+](=O)[O-] 114%, CCN(CC)C(=O)Oc1cc(=O)n(C)c2ccccc12 112%, CC1=CN2C(=N)/C(=C/c3ccco3)C(=O)N=C2S1 105%, COCCCNc1nc(N)c([N+](=O)[O-])c(Nc2cc(OC)ccc2OC)n1 110%, OCCNc1ncnc2ccc(Br)cc12 101%, COC1=C/C(=C/c2c(N)n3cc(C)sc3nc2=O)C=CC1=O 131%, CCCC(=O)Nn1cnc2c(c1=O)C1(CCCCC1)Cc1ccccc1-2 105%, COc1cc(=O)n(C)c2c(O)cccc12 110%, Oc1ccc(Cl)c2cccnc12 101%, COc1cccc(OCc2cc(C(=O)N3CCN(C)C(c4ccccc4)C3)no2)c1 (centres undefined) 108%, Nc1nc(NCCOCCO)nc(Nc2cccc(F)c2)c1[N+](=O)[O-] 108%, COc1ccccc1-c1cc(C(F)(F)F)nc(S(C)(=O)=O)n1 142%, O=C(Nc1ccccc1)O/N=C1\CCCCC1c1ccc([N+](=O)[O-])cc1[N+](=O)[O-] (centres undefined) 105%, CC(=O)NCCOc1cccc2cccnc12 110%, CCCOCc1ccc(O)c2ncccc12 110%, CNc1nc(C)c([N+](=O)[O-])c(Nc2ccc(OC)cc2)n1 105%, CNc1cccc2c1C(=O)c1ccccc1C2=O 114%, Nc1c(O)ccc2c1C(=O)c1ccccc1C2=O 105%, CC(=O)Nn1cnc2c(c1=O)C1(CCCC1)Cc1ccccc1-2 105%, Nc1cccc2c1C(=O)c1ccc(Cl)cc1C2=O 116%, COc1cc(OC)cc(C(=O)Nc2ccc(-c3nc4ccccc4o3)cc2)c1 110%, N#Cc1c(N)nc(N)nc1Nc1ccc(Br)cc1 110%, O=C(O)CCS(=O)(=O)c1nc(-c2cccs2)cc(C(F)(F)F)n1 116%, CC(=O)C(CC(=O)N1CCCC1)C(=O)Nc1ccc(Cl)cc1 (centres undefined) 105%, COc1ccc(OC)c2c(C)cc(C)nc12 108%, Cn1c(NCCCO)nc2c(c1=O)C1(CCCCC1)Cc1ccccc1-2 112%, COc1cccc(NC(=O)CC(C)=O)c1 108%, COc1ccc(N/C(C)=C/C(=O)c2ccccc2)cc1 103%, Cn1c(=O)c2c(n3cnnc13)-c1ccccc1CC21CCCC1 112%, CCCCC(=O)NCCc1cc2c(OC)ccc(OC)c2[nH]c1=O 108%, COc1cccc(N/C=C/C(=O)c2ccc(C)cc2)c1 112%, CC(=O)C(Cl)C(=O)Nc1ccccc1 (centres undefined) 118%, O=C(Nc1nc(-c2ccccn2)cs1)c1ccccc1-n1cnnn1 94.7%, CCc1sc(C(=O)Nc2nc(-c3ccccn3)cs2)cc1C 114%, COCC(C)NC(=O)CCS(=O)(=O)c1nc(-c2ccc(OC)cc2)cc(C(F)(F)F)n1 (centres undefined) 112%, O=C(Nc1cccc(Cl)c1)ON=C1c2ccccc2-c2ccccc21 110%, NC(=O)c1ccnc2c(O)cccc12 108%, O=C(Nc1ccccc1)O/N=C1/CCCc2occc21 112%
